These entries were drawn from the full list.
GASC-1 inh = inhibitors of human GASC-1 (JMJD2C) demethylase | Q9H3R0 | inhibition, % at 2.35 µM | 0.069% of 330,000 active | GST-JMJD2C(1-420) H3K9me3 demethylation, DELFIA europium;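 active means more than half of a compound's replicate wells show inhibition beyond 50%, single wells judged on their own value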;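 further: signal counts dimethyl H3K9 product captured on neutravidin plate; 0% = median of DMSO wells and 100% = 0.3 times that DMSO median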
Target sequence (Q9H3R0 1-420 limits assumed): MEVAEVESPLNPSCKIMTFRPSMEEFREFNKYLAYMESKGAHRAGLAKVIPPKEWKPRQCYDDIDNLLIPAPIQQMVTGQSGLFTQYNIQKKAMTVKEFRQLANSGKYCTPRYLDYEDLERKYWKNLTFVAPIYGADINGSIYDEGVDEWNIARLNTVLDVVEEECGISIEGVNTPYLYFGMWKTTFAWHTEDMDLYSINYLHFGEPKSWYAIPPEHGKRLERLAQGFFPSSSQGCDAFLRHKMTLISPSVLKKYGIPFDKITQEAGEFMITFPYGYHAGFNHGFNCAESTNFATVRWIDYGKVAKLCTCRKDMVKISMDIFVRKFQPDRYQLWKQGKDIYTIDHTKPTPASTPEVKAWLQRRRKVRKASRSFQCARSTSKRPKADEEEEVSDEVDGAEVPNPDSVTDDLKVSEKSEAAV
V-ATPase pH = regulators of yeast V-ATPase proton transport; S. cerevisiae, pHLuorin cytosolic pH fluorescence; response, % at 10 µM; 0.37% of 350,000 active; AID 504577; in the data active means response mostly above about 7.3%, no sharp cut-off; inactive means mostly below about 5.4%; further: actives read high
VLA-4 inh = inhibition in a human VLA-4 binding assay. P13612. inhibition, % (about 7 µM as worked out from the volumes in the protocol). 0.2% of 330,000 active. VLA-4 expressing cells, ligand binding flow cytometry. AID 2557; in the data active means inhibition above about 50%
m5-HT2A agonist = agonists of mouse serotonin 5-HT2A receptor (HTR2A). P35363. CHO-K1 mHTR2A beta-arrestin complementation, luminescence; percent of 30 µM serotonin response. activation, % at 7.6 µM. 0.66% of 360,000 active;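 active means activation above a run cutoff, the mean activation of all tested compounds plus 3 SD, cut at about 14% in these data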;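 further: 0% = plate median of compound wells and 100% = 30 µM serotonin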
Granule exo inh = blocks lytic granule exocytosis | inhibition, % at 10 µM | TALL-104 LAMP-1 surface exposure, flow cytometry; cells stimulated with thapsigargin and PMA | 0.66% of 360,000 active;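 active means inhibition above about 55%, limit read from the data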
MEX-5 binding = C. elegans MEX-5 TCR-2 RNA binding activity | Q9XUB2 | MEX-5/FITC-TCR2 RNA binding, fluorescence polarization; hits give low values | activity score (negative = inhibition of binding), % at 10 µM | 0.38% of 300,000 active | AID 1832;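 active means inhibition past about -25% in most replicates, and total fluorescence under double the plate's negative control median, limit read from the data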;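 further: 0% = DMSO and -100% = 5 µM competing unlabeled TCR2 RNA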
VLA-4 mod pick = human VLA-4 allosteric modulation in cherry picked compounds | shares compounds with VLA-4 inh | U937 cells, HUTS-21 LIBS mAb binding, flow cytometry; LDV ligand present at threefold Kd | inhibition, % at 6.7 µM | 2% of 1,300 active | AID 2813; in the data active means inhibition above about 40%;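 further: 0% = ligand without compound and 100% = no ligand background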
Starred values were filed as active, the others as inactive.

Screening COc1ccccc1NC(=O)CN(c1ccc(C)cc1)S(=O)(=O)c1c(C)n[nH]c1C returned GASC-1 inh 4, V-ATPase pH 5, VLA-4 inh -7, m5-HT2A agonist -4, Granule exo inh -1, MEX-5 binding -4 and VLA-4 mod pick -1.
Screening CC(Oc1ccc(Cl)cc1)C(=O)Nc1ccc(S(=O)(=O)N2CCOCC2)cc1 (centres undefined) returned GASC-1 inh 1, V-ATPase pH 3, VLA-4 inh 1, m5-HT2A agonist -4, Granule exo inh -5 and MEX-5 binding 0.
`CCN1CCN(Cc2ccc(NC(=O)c3ccc(C)c(NC(=O)N4CCNC4=O)c3)cc2C(F)(F)F)CC1` gave GASC-1 inh 2, V-ATPase pH 0, VLA-4 inh -6, m5-HT2A agonist -1, Granule exo inh -10, MEX-5 binding 1 and VLA-4 mod pick 6.
`C=CCn1c(Cc2cccc3ccccc23)n[nH]c1=S` gave GASC-1 inh 3, V-ATPase pH -4, VLA-4 inh 2, m5-HT2A agonist 3, Granule exo inh -3 and MEX-5 binding 3.
For Cc1ncc(NS(=O)(=O)c2ccc(N)cc2)nc1C the results were V-ATPase pH 3, m5-HT2A agonist 1 and Granule exo inh 11.
For Cc1cccc(C(=O)NCC(=O)NC(C)c2ccc(-n3ccnc3)cc2)c1 (centres undefined) the results were GASC-1 inh 7, V-ATPase pH 4, VLA-4 inh 17, m5-HT2A agonist -1, Granule exo inh 3 and MEX-5 binding 3.
`CCC(=O)c1cn(CC(=O)Nc2c(C)cccc2C)c2ccccc12` gave GASC-1 inh -12, V-ATPase pH 0, VLA-4 inh 14, m5-HT2A agonist 9, Granule exo inh -8, MEX-5 binding -1 and VLA-4 mod pick 7.
Screening COc1cc2c(cc1OC)C(C)N(CCN1C(=O)c3ccccc3C1=O)CC2 (centres undefined) returned GASC-1 inh 4, V-ATPase pH 1, VLA-4 inh 44, m5-HT2A agonist -1, Granule exo inh 9, MEX-5 binding 0 and VLA-4 mod pick -7.
COc1ccc(C(=O)CCC(=O)N2CCN(c3ccccc3)CC2)cc1 was read as GASC-1 inh 4, V-ATPase pH -1, VLA-4 inh -2, m5-HT2A agonist -1, Granule exo inh 0 and MEX-5 binding 1.
For Cc1ccc(S(=O)(=O)N2CCCCC2)cc1NC(=O)c1c(-c2ccccc2)noc1C the results were GASC-1 inh 4, V-ATPase pH 3, VLA-4 inh 36, m5-HT2A agonist 0 and Granule exo inh 0.
Cc1ccc(S(=O)(=O)NNC(=O)CCC(=O)Nc2ccc(C)cc2C)cc1 was read as GASC-1 inh -3, V-ATPase pH 3, VLA-4 inh 47, m5-HT2A agonist 2, Granule exo inh -1 and VLA-4 mod pick -12.
Screening O=C(O)c1cc(-c2ccc(Cl)c(Cl)c2)n(-c2ccccc2)n1 returned GASC-1 inh -23, V-ATPase pH 0, VLA-4 inh 47, m5-HT2A agonist 1, Granule exo inh 3, MEX-5 binding -3 and VLA-4 mod pick -8.
`COC(=O)c1ccc(NC(=O)CN(c2ccc(C)cc2)S(=O)(=O)c2c(C)nn(C)c2C)cc1` gave GASC-1 inh 0, V-ATPase pH -1, VLA-4 inh 4, m5-HT2A agonist -5, Granule exo inh 0, MEX-5 binding 2 and VLA-4 mod pick 4.
Cc1ccc2sc(N(CCCN(C)C)C(=O)c3ccc(S(=O)(=O)N(C)C)cc3)nc2c1C was read as GASC-1 inh -21, V-ATPase pH 0, VLA-4 inh -2, m5-HT2A agonist -4, Granule exo inh 10 and MEX-5 binding 2.
For COc1ccc2[nH]cc(CCNC(=S)NC3CCCC3)c2c1 the results were GASC-1 inh 4, V-ATPase pH -2, VLA-4 inh 2, m5-HT2A agonist -4, Granule exo inh 3 and MEX-5 binding -5.
Screening O=C1NN(c2ccccc2)C(=O)/C1=C/c1cccs1 returned GASC-1 inh 20, VLA-4 inh 41, MEX-5 binding -2 and VLA-4 mod pick -5.
CCOC(=O)N1CCN(C(=O)CN(C)S(=O)(=O)c2ccc3c(c2)C(C)(C)C(=O)N3C)CC1 was read as GASC-1 inh 3, V-ATPase pH -1, VLA-4 inh -11, m5-HT2A agonist 1, Granule exo inh -3, MEX-5 binding -2 and VLA-4 mod pick -1.
